# Screening results (PubChem)
# MPTP inh – blocks calcium-induced mitochondrial swelling; isolated mouse mitochondria, Ca2+ swelling absorbance, 30 min; inhibition, % at 10 µM; 360,000 compounds, 1.4% hits;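 active = inhibition of 50% or more, scaled per plate between neutral and stimulator controls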;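 note: 0% = DMSO wells given calcium and 100% = 1 mM EGTA wells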
# H9c2 protect – myocardial damage modulation in H9c2 cells. H9c2 cardiomyocytes, H2O2 injury protection, ATPLite, 2 h. protection from H2O2 cell death, % at 20 µM. 360,000 compounds, 0.63% hits. AID 588492;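 active = compounds giving at least 50% protection of heart cells from peroxide-induced death in the single-dose screen, raw or plate-pattern-corrected value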;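 note: 0% = DMSO wells with peroxide and 100% = DMSO wells without peroxide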
# aDG glyco up – alpha-DG glycosylation activation. Pro5-aDG cells, alpha-DG glycosylation AlphaScreen (IIH6); 0% Pro5, 100% B10-LARGE cell signal. AID 624168. 360,000 compounds, 0.22% hits. activation, % at 10 µM;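 active = activation of at least 8% versus controls, or a plate z-score of at least 8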;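 note: Pro5 are CHO cells carrying HIG-tagged alpha-DG that lacks glycosylation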
# FAS TE block – blocks the thioesterase domain of human fatty acid synthase. recombinant FAS-TE, OMFH fluorogenic substrate, fluorescence endpoint. P49327. 360,000 compounds, 0.67% hits. inhibition, % at 15 µM. AID 602261;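 active = compounds whose normalised, plate-corrected inhibition of enzyme fluorescence in the single-dose primary screen is 50% or more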;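 note: 0% = DMSO with enzyme and 100% = substrate without enzyme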
# CR mimetic SO – lowers age-related superoxide in aged yeast cells; S. cerevisiae aged cells, superoxide DHE fluorescence; hits give low values; superoxide response (% of plate mean), % at 10 µM; 330,000 compounds, 0.18% hits; AID 2690;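 active = superoxide response under a set limit, about three screen SD below normal, cut at about 65% in these data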;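 note: yeast aged for seven days with compound at 30 °C before DHE staining; 100% = average MFI of all compound-treated wells on the plate with controls excluded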
# Mot1-301 SUMO – inhibitors of SUMOylation pathway: yeast Mot1-301 growth rescue | S. cerevisiae Mot1-301 growth rescue, ATP luminescence, 38.5C; percent above DMSO median, 100 means doubled | growth rescue, % at 18.8 µM | 320,000 compounds, 1% hits | AID 2716;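 active = every valid replicate shows activation above 250% relative to neutral control wells; inactive = the rest, any valid replicate at or below 250%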;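 note: OY570 slx delta 5 strain wells were the positive control but not used for scaling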
# MPTP counter – membrane potential counter-screen of mitochondrial pore inhibitors; shares compounds with MPTP inh; isolated mitochondria, Rhodamine 123 fluorescence; inhibition, % at 10 µM; 5,000 compounds, 78% hits; AID 624504; in the data active = inhibition above about 22%;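 note: 0% = DMSO vehicle and 100% = positive control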
# MPTP swell DR – MPTP inhibition, dose response swelling confirmation; shares compounds with MPTP inh; isolated mitochondria swelling, absorbance; IC50, µM; 780 compounds, 58% hits; AID 651561; in the data active = IC50 below about 20 µM
# MPTP cs DR – MPTP inhibitor counter-screen activity, dose response; isolated mitochondria counterscreen, fluorescence read-out; 780 compounds, 49% hits; IC50, µM; AID 651564; shares compounds with MPTP inh; in the data active = IC50 below about 80 µM
# * hit, by the source's call; i = inactive; . = not tested or not shown. An excerpt weighted towards active compounds, which were near 3.8% of everything screened.
SMILES,MPTP inh,H9c2 protect,aDG glyco up,FAS TE block,CR mimetic SO,Mot1-301 SUMO,MPTP counter,others
CSc1nc(Cl)c(Cc2ccc(OC(C)C)cc2)c(N(C)C)n1,60*,-26,2,32,109,12,10,MPTP swell DR=i;MPTP cs DR=35*
Cc1[nH]n(-c2ccc(F)cc2)c(=O)c1/C=N/c1sc2c(c1C#N)CCCC2,106*,-13,0,-3,95,-2,25*,
COC(=O)c1c(C)[nH]c(C(=O)CN2C(=O)NC3(CCOc4ccccc43)C2=O)c1C (stereo not given),0,2,0,0,83,17,.,
CN1CCCN(c2cc(-c3ccc4ccccc4c3)nc3ccnn23)CC1,0,9,0,-14,.,.,.,
CC(C)C(NC(=O)c1ccc(Cl)cc1Cl)C(=O)N1CCN(S(=O)(=O)c2ccccc2)CC1 (stereo not given),-1,0,0,0,97,58,.,
COCCCNC(=O)c1nc2ccccc2c(=O)n1NC(=O)Nc1c(Cl)cccc1Cl,0,6,0,-4,85,500,.,
Cc1cccc(-n2nc(C(=O)c3ccco3)cc(-c3nc4ccccc4[nH]3)c2=N)c1,48,-12,1,26,141,-18,.,
CCN1C(=O)[C@@H]2[C@@H]3CN(S(=O)(=O)c4ccc(C)cc4)[C@@H](c4cccc5ccccc45)[C@@H]3C(=O)C[C@@H]2C1=O,5,10,0,-7,.,.,.,
O=C(NCc1cccnc1)c1ccc(-c2ccc(F)c(F)c2)c2ccoc12,92*,-9,4,5,.,.,84*,
FC(F)(F)c1ccc(N2CCN(c3cc(-c4ccccc4)nc4ncnn34)CC2)nc1,92*,-17,3,36,103,0,48*,
CN(C)C(CNc1ccc(C(F)(F)F)cc1[N+](=O)[O-])c1ccccc1 (stereo not given),62*,-4,0,23,98,-7,1,MPTP swell DR=>100;MPTP cs DR=>80
CCCCNCCOCCOc1ccc(Cl)cc1Br,1,18,2,-4,123,6,.,
O=C(Nc1ccc(Nc2ccccc2)cc1)Nc1ccccc1Cl,1,-12,0,29,107,124,.,
CCCN(CC(=O)Nc1ccccc1C)C(=O)/C=C/c1ccc(OC)c(OC)c1,-1,4,0,-8,.,.,.,
CCc1ccc(S(=O)(=O)Nc2ccc(O)c3c(=O)cc(-c4ccccc4Cl)oc23)cc1,3,3,0,36,99,-9,.,
Fc1ccc2[nH]c3c(NCc4ccccc4)ncnc3c2c1,84*,-22,2,3,109,-11,75*,
COc1ccc(C)cc1NCc1cc(=O)oc2cc(-c3ccccc3)c(O)cc12,94*,7,0,-2,102,-8,57*,
CC(C)CCN1CCN(CC(c2ccccc2)c2ccccc2)CC1CCO (stereo not given),1,-1,0,-5,103,-17,.,
Cc1ccc(Cl)cc1NC(=S)NCc1cccn1C,64*,-1,0,-2,115,-4,47*,
c1ccc(CN2CCN(CCOCCOc3cccc4ccccc34)CC2)cc1,82*,-6,0,5,92,.,0,MPTP swell DR=i;MPTP cs DR=74*
COc1ccc(C2C(=O)c3ccccc3C2=Nc2ccc(Br)cc2)cc1 (stereo not given),90*,-7,0,3,105,15,50*,
COc1ccc(C(CNC(=O)c2ccc(-c3ccccc3)cc2)N(C)C)cc1OC (stereo not given),80*,10,0,2,97,7,-11,MPTP swell DR=19*;MPTP cs DR=>80
CS(=O)(=O)Nc1ccccc1C(=O)Nc1cc(Cl)cc(Cl)c1,97*,-14,0,0,94,8,83*,
COc1ccc(C(=O)COC(=O)c2ccccc2NS(=O)(=O)c2ccc(O)c([N+](=O)[O-])c2)cc1,71*,-7,0,20,129,-17,51*,
CCCC1C(c2ccco2)NC(c2ccco2)CC1(C)O (stereo not given),78*,1,0,-7,99,-23,4,MPTP swell DR=>100;MPTP cs DR=>80
O=C(NC1CCCCC1)c1sc(=S)n2c1[nH]c(=O)c1ccccc12,90*,-12,0,29,104,-9,92*,
